In the supplement of paper PMC13392028:
The full ranking holds about 4,100 sequences; the median of “RBNS R-value (6-mer enrichment in protein-bound RNA vs input library)” is about 0.96, and the highest 2% start at about 2.4. Many of the other results were omitted from the sample, so the highest values are more common in it than they were.

Test system: PyIESI-1 RRM domain (Plasmodium yoelii PY17X_0911200 aa 795-956, GST fusion)
Test: RBNS R-value (6-mer enrichment in protein-bound RNA vs input library) (ratio); higher = stronger binding preference; the methods of the paper give 50 / 100 / 500 nM protein instead
Experimental: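 RNA Bind-n-Seq: recombinant GST-tagged IESI-1 RRM domain was incubated at room temperature with a random 40-nt in vitro transcribed RNA library at 250, 500 or 1000 nM protein. Bound RNA was pulled down on glutathione beads and sequenced. R-value is the enrichment of each 6-mer in the bound RNA relative to the input library. Each 6-mer sits inside the random 40-mer context, not as an isolated oligo. Values are replicate 1 only.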

Sequence | RBNS R-value (protein concentration: 250 nM) | RBNS R-value (protein concentration: 500 nM) | RBNS R-value (protein concentration: 1000 nM)
AGAUGA | 2.69 | 2.61 | 2.72
AGAUGU | 1.45 | 1.47 | 1.54
GAUGCA | 2.66 | 2.5 | 2.68
UGCUGA | 2.04 | 1.98 | 1.99
CGAUUC | 2.08 | 2.12 | 2.24
AUAAAA | 0.85 | 0.843 | 0.844
GGAUCA | 0.767 | 0.764 | 0.736
UGCCUC | 1.11 | 1.13 | 1.19
CGAUGA | 3.48 | 3.36 | 3.47
CGAUAA | 1.27 | 1.33 | 1.41
GAAAGG | 1.1 | 1.08 | 1.01
GUGAUG | 5.06 | 4.7 | 4.68
GUCAAU | 0.655 | 0.685 | 0.671
UUAGCC | 0.885 | 0.907 | 0.915
CGAUCC | 1.19 | 1.22 | 1.26
CGAACC | 1.09 | 1.06 | 1.06
UUCUGC | 1.19 | 1.21 | 1.22
AAUUAA | 0.471 | 0.515 | 0.483
AGAUCA | 0.82 | 0.812 | 0.814
CCGGUC | 0.872 | 0.923 | 0.916
CUCGGA | 0.971 | 0.974 | 0.939
ACCGCG | 1.03 | 1.03 | 1.04
UAUGGC | 1.41 | 1.37 | 1.34
AUACCA | 0.709 | 0.723 | 0.733
GGGCCG | 1 | 1.01 | 0.999

Sequence | RBNS R-value (protein concentration: 250 nM) | RBNS R-value (protein concentration: 500 nM) | RBNS R-value (protein concentration: 1000 nM)
AGAUGG | 1.49 | 1.46 | 1.49
GAUACC | 1.83 | 1.85 | 1.99
AUUAAC | 0.87 | 0.859 | 0.881
GGAGCG | 1.01 | 1.01 | 0.994
GAUGCC | 2.7 | 2.6 | 2.86
UAUGUC | 0.642 | 0.672 | 0.661
UGAUGG | 5.96 | 5.24 | 5.21
AGUGAA | 0.884 | 0.89 | 0.844
GAUGCU | 2.48 | 2.42 | 2.51
CAUGCC | 0.921 | 0.929 | 0.99
UGGAUU | 1.02 | 1.04 | 1.01
AAUGAG | 1.03 | 1.07 | 1.04
AAUCAC | 0.701 | 0.714 | 0.718
GCUGAG | 1.21 | 1.18 | 1.15
UAUGAC | 0.93 | 0.947 | 0.974
UUAUGC | 0.736 | 0.778 | 0.779
GUUGAG | 0.856 | 0.907 | 0.877
UCCUCG | 0.965 | 0.991 | 0.988
GAUGCG | 2.54 | 2.45 | 2.52
GGUGAG | 0.98 | 0.993 | 0.943
UGAUAA | 4.34 | 4.21 | 4.69
UUUGUU | 0.893 | 0.907 | 0.907
AUGAUC | 2.74 | 2.71 | 2.97
GGAUGC | 1.08 | 1.04 | 1.08
UUGCAC | 1.32 | 1.29 | 1.31
